Compounds without any hit were thinned out: in the full panel of roughly 83,000, 20% have a hit.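 Cell lines were cultured in 96-well plates, exposed to a single compound concentration, and assessed for percent growth 48 hours later.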 Calls of active or inactive are those of the source. How the source made its calls: active means growth percent below 10; inactive means the rest.

For one experiment, the system named is NCI-H226 lung. The experiment is described as follows: NCI-60 one-dose screen, 48 h (100 = growth as untreated, 0 = no growth, -100 = all killed). Conditions: 10 µM unless noted.
As for `C#C[C@]1(O)CC[C@H]2[C@@H]3CC=C4c5sc(Nc6nc(C)cc(OC)n6)nc5CC[C@]4(C)[C@H]3CC[C@@]21C`, the growth was 71% (inactive).
With `CN1CCN(c2ccc(NC(=O)Nc3ccc4c(ccn4-c4cccc(C(N)=O)n4)c3)cc2C(F)(F)F)CC1`, the growth was 83.6% (inactive).
Still for that read-out and setting: under `COc1ccc(NS(=O)(=O)c2ccc(-c3cnc(C4CC4)o3)cc2)cc1Cl` stands 35.5% (inactive); under `CC1OC(O[C@@H]2C(O)C(CO)OC(O[C@H]3COC(O[C@H]4CC[C@]5(C)[C@H]6CC[C@]78OC[C@@]9(CC[C@](C)(C=O)C[C@H]97)[C@H](O)C[C@@]8(C)[C@]6(C)CC[C@H]5C4(C)C)[C@@H](OC4OC(CO)[C@@H](O)[C@@H](O)[C@@H]4O)[C@@H]3O)[C@H]2OC2OC[C@@H](O)[C@@H](O)[C@@H]2O)[C@@H](O)[C@@H](O)[C@H]1O` (stereo partly drawn), -47.5% (active).
The same measure, in the same setting: for `COc1ccc(-c2ccc3c4c(cccc24)C(=O)N(N2C(=O)c4cccc5cccc(c45)C2=O)C3=O)cc1` the value was 101% (inactive).
Still for that read-out and setting: under `N#Cc1c(NC(=O)c2ccc(F)c(Cl)c2)sc2c1CCC(=O)C2` stands 18.3% (inactive); under `Nc1ccc(-c2nnc(SCc3ccc(O)c4ncccc34)o2)cc1`, -12.5% (active); under `IP(CCCCCCCCCCSc1n(Cc2ccc3ccccc3c2)c(-c2ccccc2)c(-c2ccccc2)[n+]1Cc1ccc2ccccc2c1)(c1ccccc1)(c1ccccc1)c1ccccc1`, -55.2% (active).
With `Cc1cc(Cl)cc(NS(=O)(=O)c2ccc(-c3cnc(C4CC4)o3)cc2)c1`, the growth was 60.5% (inactive).
Still for that read-out and setting: for `COc1cc(/C=N/n2cnc3oc(-c4ccccc4)cc3c2=N)cc(CN2CCCCC2)c1O` the value was -3.78% (active).
On the same count and under the same terms, under `CCOC(=O)c1c(NC(=O)c2ccc(C(C)(C)C)cc2)sc2cc(OCCN3CCCCC3)ccc12` stands 101% (inactive); under `NS(=O)(=O)Oc1ccc2nc(Nc3ccc(F)c(F)c3)ccc2c1`, 90.5% (inactive).
The same measure, in the same setting: under `CC(=O)c1sc(Nc2cccc(Nc3nc(C)c(C)s3)c2)nc1C` stands 65.4% (inactive).
In the case of `CCCCCCNC(=O)Oc1ccc(/C(=C(\C)c2ccc(OC)cc2)c2ccc(OCCN(C)C)cc2)cc1`, the growth is 105% (inactive).
`Cc1cccc(NC(c2cc3cccc4ccc5cccc2c5c43)c2nnnn2C(C)(C)C)c1C` (stereo not drawn): the growth is 31.9% (inactive).
On the same count and under the same terms, under `CCOC(=O)c1c(NCC(=O)Nc2cccc([N+](=O)[O-])c2)sc2c1CCCC2` stands -58.1% (active); under `O=c1oc2ccc(-c3ccc(F)cc3F)cc2c(=O)n1-c1ccc(F)c(F)c1`, 6.65% (active).
Same read-out and setting: under `Brc1cccc(/C=N/Nc2nc(N/N=C/c3cccc(Br)c3)nc(N3CCOCC3)n2)c1` stands 43.3% (inactive).
`N#C/C(=C\c1ccc2ccccc2c1)C(=O)Nc1sc2c(c1C#N)CCC2`: the growth was 94.1% (inactive).

A further experiment relates to HOP-62 NSCLC. The experiment is described as above. The note with it: 10 µM unless noted.
In the case of `COc1cc(C2=NN(C(C)=O)C(c3ccc(N4CCOCC4)cc3)C2)cc(OC)c1OC` (stereo not drawn), the growth was 91.8% (inactive).
Still for that read-out and setting: under `COc1ccc([C@H]2c3[nH]c4ccccc4c3C[C@@H]3C(=O)N(C4CCN(Cc5ccccc5)CC4)CC(=O)N23)c(OC)c1` stands 80.8% (inactive).
Same read-out and setting: for `COc1ccc([C@H]2[C@H](O)C(=O)N2c2cc(OC)c(OC)c(OC)c2)cc1Cl` the value was 23.1% (inactive); for `COc1ccc(/C=C/C(=O)c2nnn(-c3ccc(C(=O)O)cc3)c2C)cc1OC`, 107% (inactive).
On the same count and under the same terms, under `O=[N+]([O-])c1ccc(-c2nnc(SCc3ccc(O)c4ncccc34)n2-c2ccccc2)cc1` stands 23.2% (inactive).
For `O=C(NCCCNc1cc(-c2cn(-c3ccccc3)nc2-c2cccc(O)c2)ccn1)Nc1cccc(C(F)(F)F)c1`, the growth is 43.2% (inactive).
`CC(C)C(=O)Nc1ccc(-c2nc(-c3cccc(O)c3)c(-c3ccnc(Br)c3)[nH]2)cc1`: the growth was 42.6% (inactive).
As to `Cc1cc(F)cc(NS(=O)(=O)c2ccc(-c3cnc(C4CC4)o3)cc2)c1`, the growth was 34.2% (inactive).
Still for that read-out and setting: under `CCOC(=O)c1c(NCC(=O)Nc2cccc(Cl)c2)sc2c1CCCC2` stands 78.6% (inactive); under `O=S(=O)(Nc1cc(Cl)cc(Cl)c1)c1ccc(-c2cnc(C3CC3)o2)cc1`, 43.1% (inactive).
As to `COc1cc2c3c(n(CCCNC4CCC4)c(=O)c2cc1OC)-c1cc2c(cc1C3=O)OCO2`, the growth was -72.2% (active).
As to `CCOC(=O)Nc1cccc(-n2cnc3cc(-c4ccc(O)cc4)ccc32)c1`, the growth is 46.7% (inactive).
Consider `CC(=O)NC(C)(C)C(=O)N[C@@H](C)C(=O)NC(C)(C)C(=O)N[C@@H](C)C(=O)NC(C)(C)C(=O)N[C@@H](C)C(=O)N[C@@H](CCC(N)=O)C(=O)NC(C)(C)C(=O)N[C@H](C(=O)NC(C)(C)C(=O)NCC(=O)N[C@@H](CC(C)C)C(=O)NC(C)(C)C(=O)N1CCC[C@H]1C(=O)N[C@H](C(=O)NC(C)(C)C(=O)NC(C)(C)C(=O)N[C@@H](CCC(N)=O)C(=O)N[C@@H](CCC(N)=O)C(=O)N[C@H](CO)CC1CCCCC1)C(C)C)C(C)C`, for which the growth is 46.3% [5 µM] (inactive).
Same read-out and setting: under `Cc1nn(-c2ccc(Cl)cc2)c(C)c1N=Nc1ccc2oc(=O)ccc2c1` stands 91.7% (inactive); under `O=C(NCCNc1cc(-c2cn(-c3ccccc3)nc2-c2cccc(O)c2)ccn1)Nc1ccc(Cl)c(C(F)(F)F)c1`, 85.3% (inactive); under `CN(c1ccc(Br)cc1)S(=O)(=O)c1ccc(-c2cnc(C3CC3)o2)cc1`, 41.3% (inactive).
The same measure, in the same setting: for `CC(C)C[C@H]1C(=O)O[C@H](C(C)C)C(=O)N(C)[C@@H](C(C)C)C(=O)O[C@H](C(C)C)C(=O)N(C)[C@@H](C(C)C)C(=O)O[C@H](C(C)C)C(=O)N1C` the value was 14.7% (inactive); for `CCCC(=O)NC(c1cccnc1)c1cc(Cl)c2cccnc2c1O` (stereo not drawn), 32.2% (inactive); for `Nc1nc(-c2cccc([N+](=O)[O-])c2)c(N=Nc2ccccc2[N+](=O)[O-])s1`, -36.1% (active).
On the same count and under the same terms, under `C/C(=N\NC(=O)CSc1nc2sc3c(c2c(=O)n1-c1ccccc1)CCC(C)C3)c1ccc(Cl)cc1` (stereo not drawn) stands 34.5% (inactive); under `C#C[C@]1(O)CC[C@H]2[C@@H]3CC=C4c5sc(Nc6nc(C)cc(OC)n6)nc5CC[C@]4(C)[C@H]3CC[C@@]21C`, 40% (inactive); under `CN1CCN(c2ccc(NC(=O)Nc3ccc4c(ccn4-c4cccc(C(N)=O)n4)c3)cc2C(F)(F)F)CC1`, 63.2% (inactive).
Turning to `COc1ccc(NS(=O)(=O)c2ccc(-c3cnc(C4CC4)o3)cc2)cc1Cl`, the growth was 30.2% (inactive).
On the same count and under the same terms, for `CC1OC(O[C@@H]2C(O)C(CO)OC(O[C@H]3COC(O[C@H]4CC[C@]5(C)[C@H]6CC[C@]78OC[C@@]9(CC[C@](C)(C=O)C[C@H]97)[C@H](O)C[C@@]8(C)[C@]6(C)CC[C@H]5C4(C)C)[C@@H](OC4OC(CO)[C@@H](O)[C@@H](O)[C@@H]4O)[C@@H]3O)[C@H]2OC2OC[C@@H](O)[C@@H](O)[C@@H]2O)[C@@H](O)[C@@H](O)[C@H]1O` (stereo partly drawn) the value was -74.6% (active); for `COc1ccc(-c2ccc3c4c(cccc24)C(=O)N(N2C(=O)c4cccc5cccc(c45)C2=O)C3=O)cc1`, 92.7% (inactive); for `N#Cc1c(NC(=O)c2ccc(F)c(Cl)c2)sc2c1CCC(=O)C2`, 8.63% (active).
On the same count and under the same terms, for `Nc1ccc(-c2nnc(SCc3ccc(O)c4ncccc34)o2)cc1` the value was -5.24% (active); for `IP(CCCCCCCCCCSc1n(Cc2ccc3ccccc3c2)c(-c2ccccc2)c(-c2ccccc2)[n+]1Cc1ccc2ccccc2c1)(c1ccccc1)(c1ccccc1)c1ccccc1`, -59.1% (active); for `Cc1cc(Cl)cc(NS(=O)(=O)c2ccc(-c3cnc(C4CC4)o3)cc2)c1`, 41.7% (inactive).
Still for that read-out and setting: under `COc1cc(/C=N/n2cnc3oc(-c4ccccc4)cc3c2=N)cc(CN2CCCCC2)c1O` stands -39.2% (active); under `CCOC(=O)c1c(NC(=O)c2ccc(C(C)(C)C)cc2)sc2cc(OCCN3CCCCC3)ccc12`, 91.1% (inactive); under `NS(=O)(=O)Oc1ccc2nc(Nc3ccc(F)c(F)c3)ccc2c1`, 99.4% (inactive).
As for `CC(=O)c1sc(Nc2cccc(Nc3nc(C)c(C)s3)c2)nc1C`, the growth is 77.8% (inactive).
Turning to `CCCCCCNC(=O)Oc1ccc(/C(=C(\C)c2ccc(OC)cc2)c2ccc(OCCN(C)C)cc2)cc1`, the growth is 89.8% (inactive).
For the molecule `Cc1cccc(NC(c2cc3cccc4ccc5cccc2c5c43)c2nnnn2C(C)(C)C)c1C` (stereo not drawn), the growth is 86.5% (inactive).
Still for that read-out and setting: under `CCOC(=O)c1c(NCC(=O)Nc2cccc([N+](=O)[O-])c2)sc2c1CCCC2` stands -48.4% (active); under `O=c1oc2ccc(-c3ccc(F)cc3F)cc2c(=O)n1-c1ccc(F)c(F)c1`, 17.6% (inactive).
On the same count and under the same terms, for `Brc1cccc(/C=N/Nc2nc(N/N=C/c3cccc(Br)c3)nc(N3CCOCC3)n2)c1` the value was 52.3% (inactive); for `N#C/C(=C\c1ccc2ccccc2c1)C(=O)Nc1sc2c(c1C#N)CCC2`, 106% (inactive).

Values taken from PubChem BioAssay (NCI).
